Assay results reported in PubChem BioAssay (NCI).
Compounds without any hit were thinned out: in the full panel of roughly 83,000, 20% have a hit.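 Values shown are percent growth following 48 h exposure of cells in 96-well plates to a single concentration of compound; below 10 was considered active.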 Unmarked numbers belong to inactive results. The source made the active and inactive calls.

Key:
Assay in all cases: NCI-60 one-dose screen, 48 h (100 = growth as untreated, 0 = no growth, -100 = all killed)
Settings in all cases: 10 µM unless noted
[1] = system: NCI-H23 lung
[2] = system: NCI-H322M lung
[3] = system: HOP-62 NSCLC
[4] = system: NCI-H460 lung
[5] = system: HOP-92 NSCLC
[6] = system: NCI-H522 lung
[7] = system: A549/ATCC NSCLC
[8] = system: 786-0 renal
[9] = system: COLO 205 colon
[10] = system: DU-145 prostate
[11] = system: K-562 leukemia
[12] = system: MALME-3M melanoma
[13] = system: MDA-MB-231 breast
[14] = system: SF-268 CNS
[15] = system: SF-295 CNS
[16] = system: SF-539 CNS
[17] = system: UACC-257 melanoma
[18] = system: M14 melanoma
[19] = system: RXF 393 renal

SMILES | growth [1] | growth [2] | growth [3] | growth [4] | growth [5] | growth [6] | growth [7] | growth [8] | growth [9] | growth [10] | growth [11] | growth [12] | growth [13] | growth [14] | growth [15] | growth [16] | growth [17] | growth [18] | growth [19]
O=S(=O)(c1cccc(NC2=Nc3cccc4cccc2c34)c1)N1CCCC1 | 60.8% | 80.1% | 91.5% | 50.7% | -3.41% (active) | 75.3% | 66.3% | 82.9% | 95.6% | 90.4% | 19.3% | 64.1% | 77.1% | 79.1% | 59% | 74.9% | 64.9% | 69.5% | –
Cc1ccccc1-c1cc(Cc2ccc(F)cc2)c(=O)[nH]n1 | 98.3% | 94.3% | 95% | 107% | 99.8% | 95.1% | 33.4% | 111% | 108% | 130% | 84.8% | 88% | 109% | 94.6% | 123% | 94.2% | 137% | 118% | –
Cn1c(COC(=O)NCCc2ccccn2)nc2c(N3CCOCC3)nc(Cl)nc21 | 16.9% | 78.9% | 42.3% | – | -29.5% (active) | -24% (active) | 44.2% | -74.7% (active) | -41.1% (active) | 8% (active) | 2.75% (active) | -71.2% (active) | -64.5% (active) | 46% | 71.7% | -19.8% (active) | 18.1% | -59.2% (active) | –
COc1cccc(CNCCN2C(=O)c3ccc4c5c(ccc(c35)C2=O)C(=O)N(CCNCc2cccc(OC)c2)C4=O)c1 | 87.2% | 89.9% | 105% | 46.8% | 99.9% | 86.9% | 46.2% | 81% | 53.7% | 113% | 8.7% (active) | 26.3% | 78.1% | 74.1% | 113% | 97.8% | 79.1% | 71.7% | 87%
CN1CCN(CCCNc2nccc(-c3c(-c4ccc(F)c(O)c4)nc4sccn34)n2)S1(=O)=O | 94.2% | 115% | 104% | 101% | 70.7% | 74.4% | 103% | 126% | 29.8% | 97.7% | 66% | -10.4% (active) | 70.8% | 104% | 101% | 113% | 33.8% | 20% | –
CCCCCN1C=C/C(=C\C(=O)N(C)c2cccc3ccccc23)c2ccccc21 | 81.4% | 97.7% | 102% | 105% | 92.6% | 83.1% | 102% | 96.8% | 109% | 104% | 77.4% | 94% | 106% | 95.3% | 97.7% | 105% | 106% | 102% | 107%
C=C1C(=O)O[C@H]2[C@H]1CC/C(COC(=O)NCCc1c[nH]c3ccc(Cl)cc13)=C\CC[C@@]1(C)O[C@@H]21 | 13.8% | 81.6% | 64.6% | 17.5% | -71% (active) | -80.1% (active) | 56.5% | -78.7% (active) | -70.9% (active) | -87.8% (active) | -13.2% (active) | -84.4% (active) | -70.5% (active) | -71% (active) | 75.4% | -63.8% (active) | -11.6% (active) | -54.8% (active) | -93.6% (active)
NS(=O)(=O)c1cccc(NC(=O)C(=O)C2C(=O)Nc3ccccc32)c1 (stereo not given) | 95.3% | 121% | 90.2% | 106% | 74.6% | 102% | – | 114% | 123% | 107% | 109% | 102% | 95.7% | 105% | 94.2% | 101% | 100% | 99.1% | –
O=C(Nc1ccc2ncnc(Nc3ccc(Oc4cccc(F)c4)c(Cl)c3)c2c1)c1ccc(CNCCO)cc1 | 73.7% | 39.9% | 54.7% | -61.4% (active) | 62.5% | 26.9% | 48.6% | -4.01% (active) | -54.5% (active) | 7.74% (active) | -8.41% (active) | 2.04% (active) | -67.2% (active) | 56% | 19.6% | 33.9% | 99.1% | -45.9% (active) | –
Clc1nc(Cl)c2ncn(CCOCCn3cnc4c(Cl)nc(Cl)nc43)c2n1 | -78.5% (active) | -97.1% (active) | -71.8% (active) | -62.8% (active) | -93.2% (active) | -85.4% (active) | -76.2% (active) | -92.9% (active) | -65.2% (active) | -99.1% (active) | -62.9% (active) | -73.2% (active) | -89.9% (active) | -83.3% (active) | -91.9% (active) | -89.9% (active) | -89.7% (active) | -84.9% (active) | –
COc1cc(CCNc2nc3cc(N)cc(N)c3nc2-c2ccccc2)cc(OC)c1 | 19.3% | 23.8% | -35.1% (active) | 34.1% | -71.2% (active) | -65.1% (active) | 78.3% | -60% (active) | -60.8% (active) | 85.7% | -71.2% (active) | -66.4% (active) | -22.6% (active) | 7.74% (active) | 60.8% | -31.7% (active) | 88.9% | -32.8% (active) | -64.4% (active)
CC(=O)OCC(=O)C1(O)C(C)CC2C3C=C(C)C4=Cc5c(cnn5-c5ccccc5)CC4(C)C3C(O)CC21C (stereo not given) | 8.49% (active) | 57.9% | 7.4% (active) | 6.3% (active) | -0.484% (active) | 4.55% (active) | 24.5% | -39.2% (active) | -70.1% (active) | 27.1% | 2.57% (active) | 25.6% | -11.2% (active) | 31.1% | -51.1% (active) | -21.3% (active) | 52.3% | -4.56% (active) | -5.14% (active)
COc1cccc(CCC(=O)c2cc3c(N)c(C(=O)Nc4cccc(Cl)c4C)sc3nc2C)c1 | 37.4% | 43.6% | 36.4% | 7.76% (active) | 48% | 12.1% | 27.3% | 25.9% | 7.16% (active) | 13.8% | 7.49% (active) | 41.3% | 16.9% | 37.3% | 2.95% (active) | -41.6% (active) | 65.1% | 16.4% | –
N#CSCC1CC(O)(c2ccccc2)C(c2ccccc2)C(c2ccc(F)cc2)O1 (stereo not given) | 7.22% (active) | 60.4% | 60.3% | 25.2% | 1.42% (active) | 25.2% | 63.1% | 3.08% (active) | 22.1% | -4.17% (active) | 12.6% | -10.9% (active) | -4.68% (active) | 29.9% | 52.9% | 40.5% | 60.1% | -2.19% (active) | 25.9%
O=C(N/N=C/c1ccc(F)cc1)c1ccccc1Nc1cccc(C(F)(F)F)c1 | 104% | 111% | 109% | 101% | 76.4% | 92.8% | – | 95.5% | 120% | 96.8% | 83.9% | 111% | 117% | 82.6% | 121% | 109% | 105% | 95% | –
CCOC(=O)c1cnc2c(cnn2CC)c1NN=C(C)C | 96.5% | 94.6% | 76.6% | 106% | 73.9% | 74.4% | 96.2% | 86.5% | 113% | 100% | 62.9% | 99.7% | 91.6% | 92.4% | 96.1% | 94.8% | 113% | 106% | –
COc1ccc(C2=NN(C(C)=O)C(c3cn(Cc4ccc(Cl)cc4)c4ccccc34)C2)cc1 (stereo not given) | 73.3% | 83.1% | 85.7% | 86.9% | 61.2% | 69.5% | 64.6% | 89.4% | 115% | 97.4% | 52.6% | 72.2% | 78.7% | 79.9% | 85.6% | 82.1% | 81.7% | 99.4% | –
c1cnc2nc3c(cc2c1)oc1ccccc13 | 95.9% | 99.9% | 108% | 95.2% | 90.3% | 89.1% | 87.3% | 89.4% | 109% | 103% | 92.4% | 109% | 86.3% | 97.1% | 96.7% | 93.2% | 116% | 105% | –
COc1ccccc1C(C[N+](=O)[O-])c1c(-c2ccccc2)[nH]c2cc(C)ccc12 (stereo not given) | 68.4% | 90.4% | 71.9% | 85.2% | 64.4% | 27.8% | – | 86.8% | 78.4% | 101% | 8.66% (active) | 61.2% | 55.4% | 78.6% | 54.1% | 84.2% | 83% | 45.6% | 74.7%
